In PubChem BioAssay AID434973 (Sanford-Burnham Center for Chemical Genomics, 2010) one finds inhibition data, which are given here for 63 compounds.

The campaign covered roughly 330,000 compounds. About 4,900 (1.5%) were called active. This excerpt belongs to a sample that is enriched for actives. A number with no mark means an inactive call.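 The calls were made as follows: active = inhibition above about 50% at the single test dose (limit read from the data); inactive = the rest.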

For orientation: inhibition means the change of the read-out against control, counted positive when it falls.

This experiment addresses Sentrin-specific protease 7 (Homo sapiens) (UniProt Q9BQF6). As to the kind of experiment: SENP7 protease inhibitors, primary screen, biochemical, luminescence, uHTS (AID 434973).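 Also: plate controls were DMSO with enzyme for no effect and no enzyme buffer wells for full effect.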 The note with it: recombinant SENP7, Z-RLRGG-aminoluciferin luminescence, 40 min; at 5 µM; hits give high values.
For the compound `CN1C(=O)c2cccc3c(N)ccc(c23)C1=O`, the inhibition was -3.67%.

With `COc1cc(OC)cc(-c2nc(=S)n3ccsc3n2)c1`, the inhibition was 0.18%.

Regarding `Cc1ccc(-c2nc(-c3ccncc3)no2)c(C)c1`, the inhibition is 42.5%.

Take `Cc1nn2cc(-c3ccc(Cl)cc3)cnc2c1Br`: the inhibition was 88.2% (active).

In the case of `COc1ccccc1C(=O)Nc1ccc(NC(=O)c2ccco2)c(C)c1`, the inhibition is 50.6% (active).

As to `CCC(C)(C(=O)NC1CCCC1)N(C(=O)CNC(C)=O)c1ccc(C)cc1` (stereo not drawn), the inhibition is -2.07%.

Take `COc1cc(/C=C2\Oc3ccc(C#Cc4ccc(O)cc4)cc3C2=O)cc(OC)c1`: the inhibition was -7.29%.

As to `COc1cc(SC)ccc1C(=O)Nc1nc(C)cs1`, the inhibition is 101% (active).

`CN(C(=O)CSc1nncc2ccccc12)C1CCCCC1`: the inhibition is -7.84%.

Turning to `Cc1ccc(CN2CCN(Cc3ccccc3-c3ccco3)CC2CCO)o1` (stereo not drawn), the inhibition is 4.02%.

Regarding `Nc1ccc(-c2nnc(-c3ccccc3)o2)cc1`, the inhibition is 49.9%.

For `O=C(O)C1=CCCN(CCON=C(c2ccccc2)c2ccccc2)C1`, the inhibition was 1.76%.

Take `O=C(NCc1cccc(Cl)c1)C1=CC=CN2CCS(=O)(=O)N=C12`: the inhibition was -0.294%.

On to `S=c1[nH]nc(-c2cc(-c3ccccc3)n[nH]2)n1/N=C/c1c2ccccc2cc2ccccc12`, for which the inhibition was -9.51%.

On to `Cc1nonc1C(=O)N/N=C/c1ccc(O)cc1`, for which the inhibition was 98.8% (active).

As for `CCOC(=O)c1cc(S(=O)(=O)NCCc2ccc(OC)c(OC)c2)cn1C`, the inhibition was 7.17%.

`CC[N+](C)(CC)CCC[n+]1c(-c2ccccc2)c2cc(N)ccc2c2ccc(N)cc21`: the inhibition was 96.3% (active).

Regarding `CC(NCc1ccccc1OC1CCCC1)c1ccccc1` (stereo not drawn), the inhibition is 8.44%.

In the case of `CCCc1cc(=O)oc2c(C)c(OCC(=O)Nc3ccccn3)ccc12`, the inhibition was 70.1% (active).

On to `CC(C)Oc1ccc(C(=O)NCC(=O)Nc2ccc3c(c2)CCC3)cc1`, for which the inhibition was 3.44%.

For `O=C(CSC(=S)N1CCOCC1)c1cc(Br)cc(Br)c1O`, the inhibition was 1.34%.

Take `O=C(COC(=O)c1ccc2c(c1)OCCO2)NCc1ccccc1Cl`: the inhibition was -9.15%.

On to `CC(C(=O)Nc1ccc(S(=O)(=O)N2CCCC2)cc1)N(C)Cc1ccc(F)cc1` (stereo not drawn), for which the inhibition was 8.65%.

As to `O=C(N/N=C/c1ccc(OC(=O)c2ccccc2Cl)cc1)c1ccc(O)cc1`, the inhibition was 4.1%.

Consider `CC(=O)Nc1ccc(S(=O)(=O)Nc2cc(C)cn(Cc3ccc(C)cc3)c2=O)cc1`, for which the inhibition is 2.97%.

`Cc1ccnc(N2C(=O)c3ccc([N+](=O)[O-])cc3C2=O)c1`: the inhibition was -0.103%.

For the compound `c1ccc2sc(NN=C3CCCC3)nc2c1`, the inhibition is 82.2% (active).

Regarding `O=C(COc1ccc2oc3c(c2c1)CCCC3)Nc1ccccn1`, the inhibition is 89.1% (active).

`CSC1=N/C(=C\C=C\c2cccs2)C(=O)S1`: the inhibition was 43.7%.

As for `CC(C)(C)c1ccc(/C=C/C(=O)NC2CCS(=O)(=O)C2)cc1` (stereo not drawn), the inhibition is 5.24%.

Take `N/C(=N\OC(=O)CC1CCCCC1)c1ccccc1`: the inhibition is 21.8%.

As to `COc1ccc(OC)c2sc(NC(=O)C3COc4ccccc4O3)nc12` (stereo not drawn), the inhibition was -4.59%.

With `COc1ccc(/C=C2\CCc3ccccc3C2=O)c(OC)c1OC`, the inhibition is -0.625%.

On to `OCCC1CN(Cc2cccc(O)c2)CCN1CCc1ccccc1` (stereo not drawn), for which the inhibition was -3.9%.

Regarding `Cc1nn(C(C)(C)C)c(OC(=O)CC(C)C)c1S(=O)(=O)c1ccccc1`, the inhibition was 4.96%.

Turning to `CCc1cc(C(=O)Nc2nnc(C3CC3)s2)sc1C`, the inhibition was -5.93%.

With `Cc1cnc(NC(=O)c2ccccn2)s1`, the inhibition is 82.8% (active).

With `O=C1CC2(CCCC2)C(=O)N1CN1CCN(S(=O)(=O)c2ccc(F)cc2F)CC1`, the inhibition is -8.48%.

As to `COc1ccc(SC[C@H](Cc2ccccc2)N2CCN(CCc3ccccc3)CCC2=O)cc1`, the inhibition is -3.68%.

As for `O=C(OCC(=O)N1CCOCC1)c1ccc2ccccc2c1`, the inhibition was 4.44%.

`O=C(CN1C(=O)CC(c2ccccc2)S(=O)(=O)c2ccccc21)NC1CCCC1` (stereo not drawn): the inhibition is 2.74%.

Take `Cc1noc(C)c1COC(=O)COc1ccc(-c2ccccc2)cc1`: the inhibition was 6.3%.

Take `O=C(NC(Nc1nc2ccc([N+](=O)[O-])cc2s1)(C(F)(F)F)C(F)(F)F)c1ccccc1`: the inhibition is 3.23%.

As for `O=C(c1cnn2ccccc12)N1CCc2ccccc21`, the inhibition is 52.8% (active).

In the case of `CC1CN(c2cc(=O)n(-c3cccc(Br)c3)c(=O)[nH]2)CC(C)O1` (stereo not drawn), the inhibition is 4.5%.

As for `Cc1nn(C)c(C(=O)NNC(=S)NC2CCCCC2)c1Cl`, the inhibition is 15.8%.

In the case of `CC(=O)Nc1ccc(NC(=O)CSc2nnc(COc3ccccc3C)n2CC2CCCO2)cc1` (stereo not drawn), the inhibition is 5.76%.

Turning to `COc1ccc(CN2CCOC2=O)cc1OC`, the inhibition was 0.943%.

`O=C(Nc1ccccc1)Nc1nc2ccccc2s1`: the inhibition is 66% (active).

For the compound `COc1ccc(C(=O)Nc2cc(C)c(NC(=O)c3ccccc3OC)cn2)cc1`, the inhibition is 9.47%.

For `CC(C)(C)c1cc[n+](-c2[nH]c(=O)sc2/C=N/N=C(\[O-])c2ccccc2)cc1`, the inhibition is 1.22%.

With `O=C(CN1CCN(c2ccccc2F)CC1)c1ccc2c(c1)OCO2`, the inhibition is 8.23%.

Turning to `COc1ccccc1-n1c(-c2cc(-c3ccco3)[nH]n2)n[nH]c1=S`, the inhibition is 2.77%.

For `COc1ccc(OCC(O)CN(C)C(=O)C(C)Oc2ccccc2)cc1` (stereo not drawn), the inhibition is 11.8%.

On to `CC1=NNC(=O)C1CCC(=O)N/N=C(\C)c1ccc(Cl)cc1` (stereo not drawn), for which the inhibition was 0.851%.

Regarding `CC(=NCc1ccco1)c1c(C(F)(F)F)[nH]n(-c2nc3ccccc3s2)c1=O`, the inhibition was 98.9% (active).

Consider `Cc1c(Cl)c([N+](=O)[O-])nn1Cc1ccc(C(=O)N/N=C\c2cc(Cl)ccc2O)o1`, for which the inhibition is 10.1%.

With `Cc1ccc(N/C=C/C(=O)c2ccccc2)cc1C`, the inhibition is 91.8% (active).

Regarding `CCOC(=O)c1cnc(COc2ccccc2Cl)[nH]c1=O`, the inhibition is -8.27%.

With `Cc1ccc(CSc2nsc(C)c2C#N)cc1`, the inhibition was -2.96%.

For `O=C(COC(=O)c1cccnc1Cl)NC(=O)NC1CCCCC1`, the inhibition is -2.4%.

Consider `COc1cc(C2/C(=C(\O)c3ccc4c(c3)CC(C)O4)C(=O)C(=O)N2c2nnc(C)s2)cc(OC)c1OC` (stereo not drawn), for which the inhibition was 0.235%.

As for `COc1ccc(NC(=O)c2sccc2SCC#N)cc1`, the inhibition was 7.98%.
